High-throughput results deposited in PubChem BioAssay by Broad Institute.
aSyn UTR act – Activators working through SNCA 5'UTR binding (MLPCN) | activity score, % (tested at 7.5 µM), hits read low | alpha-synuclein 5'UTR reporter, activators screen | 300,000 tested, 7.1% active; in the data active = activity score below about -60%
Active calls of the source: *. A selection follows.

SMILES | aSyn UTR act
CCOc1ccc2nc(NC(=O)COC)sc2c1 | -97*
COc1ccccc1-n1cc2c([N+](=O)[O-])cc([N+](=O)[O-])cc2n1 | -69*
O=C(Nc1ccc(Cl)cc1Cl)c1csc(-c2cccnc2)n1 | -72*
Cc1ccc(/C=C2\SC(=S)N(CC3CCCO3)C2=O)o1 (configuration not stated) | -68*
COc1ccc(CNC(=O)c2nc(S(=O)(=O)Cc3ccccc3)ncc2Cl)cc1 | 49
CC(C)(C)n1cnc2cc(NS(=O)(=O)c3ccccc3)ccc21 | -74*
O=C(CSc1ccc(F)cc1)NC1CCCCC1 | -69*
Fc1cccc2sc(N3CCCCC3)nc12 | -116*
CCOC(=O)N1CCN(C(=O)c2ccc3oc(CCCc4ccccc4)nc3c2)CC1 | -150*
C=CS(=O)(=O)c1ccc(Oc2ccc(S(=O)(=O)C=C)cc2)cc1 | -108*
Cc1cccc(C)c1OCC(=O)Nc1ccc2c(c1)OCCO2 | -158*
O=C1c2ccccc2NC(c2ccccc2O)N1c1ccc(F)cc1 (configuration not stated) | -98*
C(=N\Nc1nc2ccccc2[nH]1)/c1cccs1 | -172*
O=C(c1ccccc1)c1ccc2nc(-c3ccc(NC(=O)c4ccccc4F)cc3)[nH]c2c1 | -101*
CCOC(=O)C(=CNc1ccc(C(F)(F)F)cc1Cl)C(=O)OCC | -97*
Cc1ccnc(NC(=O)C2COc3ccccc3O2)c1 (configuration not stated) | -97*
CC1CC(C)CN(Cc2nc(N)nc(Nc3ccc4ccccc4c3)n2)C1 (configuration not stated) | -115*
Cc1nc(/N=C(\N)Nc2ccccc2)nc2ccccc12 | -133*
c1ccc(CCNCC2COc3ccccc3O2)cc1 (configuration not stated) | -64*
CCC(C)Nc1nc(-c2ccccn2)nc2ccccc12 (configuration not stated) | 69
CCN1CCN(c2nc(Nc3cccc(OC)c3)nc(N)c2[N+](=O)[O-])CC1 | -86*
Cc1cc(/C(N)=N/OC(=O)c2ccc(Cl)cc2)no1 | -201*
O=c1[nH]cnc(O)c1N=Nc1ccccc1 | -71*
COc1ccc(C(=O)Nc2ccccc2C(=O)Nc2ccccc2C(=O)O)cc1 | -98*
CCCc1nc2ccc(NC(C)=O)cc2c(=O)n1Cc1ccc(Cl)cc1 | -137*
SMILES | aSyn UTR act
CCCCNC(=O)c1cc(-c2ccc(OC)cc2)on1 | -144*
CCN1CCN(c2ccc(NC(=O)c3ccco3)cc2Cl)CC1 | -112*
N#Cc1ccsc1NC(=O)COc1ccc(-c2nnco2)cc1 | -96*
CCOC(=O)c1cc2c(nc1N)CC(C)(CC)OC2 (configuration not stated) | -101*
O=C(N/N=C/c1ccnc2ccccc12)c1ccccc1O | -62*
C/C(=N\NC(=O)c1cccc(F)c1)c1cccc(NC(=O)c2ccc(F)cc2)c1 | -72*
Cn1cccc1/C=C1\SC(=O)N(c2ccccc2)C1=O | -115*
COc1cc(-c2ccccc2)nc(N)n1 | -117*
Cc1cccc(NC(=O)COc2ccc(Br)cc2/C=N/O)c1 | -167*
O=C(Nc1ccccc1C(=O)NCCc1ccccc1)c1cnccn1 | -68*
COc1ccc(C(=O)Nc2cc(Cl)ccc2OC(=O)c2ccc(OC)cc2)cc1 | -158*
O=c1sc(N2CCN(c3ccc(F)cc3)CC2)nc2ccsc12 | -179*
Cc1sc(NC(=O)/C=C/c2ccco2)c(C(=O)O)c1C | -118*
Clc1ccc(/C=N/N2CCCCC2)cc1 | -103*
Fc1ccc(N/N=C/c2ccc(N3CCOCC3)cc2)c(F)c1 | -207*
COc1cccc(NC(=O)Nc2ccc3c(c2)OCO3)c1 | -111*
Cc1ccc(NC(=O)N2C(=O)C3(OCCO3)c3ccccc32)cc1 | -165*
CC(C)N1C(=O)CC(Nc2ccc(N3CCOCC3)cc2)C1=O (configuration not stated) | -145*
CN1CCN(C(=O)CCCN2C(=O)/C(=C/c3cccc(Br)c3)SC2=S)CC1 | -218*
CC(C)(C)c1ccc(C(=O)Nc2ccc(CC(=O)O)cc2)o1 | 111
O=C(Nc1ccc(Nc2ccccc2)cc1)c1ccc(Br)o1 | -128*
COc1cc2c(cc1NC(=O)Nc1ccccc1)oc1ccccc12 | -67*
O=C(CNC(=O)c1cn2ccccc2n1)Nc1ccc(F)c(F)c1 | -209*
Cc1ccc2cc(NC(=O)c3ccccc3)ccc2n1 | -85*
CCCCNC(=O)Nc1nc2ccc(CC)cc2s1 | -124*
SMILES | aSyn UTR act
Nc1nc(-c2cccnc2)nc2sc3c(c12)CCCC3 | -122*
O=C(NCCc1ccccc1)c1cnc2ccccn2c1=O | -73*
Nc1ccc(Nc2nc(-c3ccncc3)cs2)cc1 | -135*
CCOc1ccc2cc(C(=O)NCc3ccccc3)c(=N)oc2c1 | -102*
c1ccc(-c2noc(C34CC5CC(CC(C5)C3)C4)n2)cc1 | -69*
COc1ccc2oc(C(=O)OCC(=O)/C(C#N)=C(\C)N)c(C)c2c1 | -81*
CCc1sc(C(=O)Nc2nc(C)cs2)cc1C | -82*
Cc1csc(Nc2ccc(Cl)cc2)n1 | -113*
Cc1c(C)c2ccc(OCC(=O)Nc3cccnc3)c(C)c2oc1=O | -137*
O=C(Nc1ccccn1)c1ccc(Cl)c(S(=O)(=O)N2CCCCCC2)c1 | -81*
CCCc1cc(C(=O)Nc2ccc(C)cc2)no1 | -104*
COCCNc1oc(-c2ccc(Cl)cc2)nc1C#N | -162*
CC(C)CCn1c(SCCc2ccccc2)nc2c1c(=O)[nH]c(=O)n2C | 53
CCOC(=O)c1[nH]c(C)c(C(=O)N2CCc3ccccc32)c1C | 90
COc1ccc2nc(SCC(=O)Nc3cc(C)on3)c(C#N)cc2c1 | -103*
CN(Cc1c(F)cccc1Cl)C(=O)CNC(=O)c1sc2ccccc2c1Cl | -66*
C/C(=N\NC(=O)c1cc(-c2cccs2)nc2ccccc12)c1ccccn1 | 79
c1ccc(-c2csc(-c3ccc(-c4csnn4)cc3)n2)cc1 | -192*
CC1CCOC(c2coc3ccccc3c2=O)O1 (configuration not stated) | -113*
O=C(NC(=S)Nc1ccc2c(c1)OCO2)c1ccccc1 | -199*
O=C(c1cccs1)N1N=C(c2ccc(O)cc2)CC1c1ccccc1 (configuration not stated) | -72*
COc1ccc(NC(=O)CSc2ccccc2)cn1 | -86*
Cc1cccc(C(=O)n2c(=S)nc3ccccn32)c1 | -102*
O=C(NCc1ccncc1)Nc1ccc2c(c1)OCO2 | -64*
O=C(Nc1ccccc1Cl)c1csc(-c2cccnc2)n1 | -70*
SMILES | aSyn UTR act
COc1cc(-c2ccc(NC(=O)NC3CC3)c(OC)c2)ccc1NC(=O)NC1CC1 | -99*
CCC(C)c1ccc(NC(=O)N2CCOCC2)cc1 (configuration not stated) | -102*
Cc1[nH]n(-c2ccccc2)c(=O)c1N=Nc1ccc2c(c1)OCCO2 | -220*
Cc1cc(C)c2nc3sc(C(=O)N4CCOCC4)c(N)c3cc2c1 | 88
O=C(CSCc1ccco1)N1CCc2ccccc21 | -83*
CCCCOc1ccc(C(=O)Nc2cccc(C)n2)cc1 | -68*
CCOc1ccc(OCCN2C(=O)c3ccccc3C2=O)cc1 | -94*
CC(=O)c1cc(C#N)c(SCc2ccccc2C#N)nc1C | -97*
CCCCOc1ccc2c(c1)C(=O)c1cc(O)ccc1-2 | -209*
Cc1ccc(OCCNC(=O)c2ccc(C)cc2)cc1 | -148*
COC(=O)c1ccc2nc(NC(=O)COC(=O)CSc3nc(C)cc(C)n3)sc2c1 | -88*
Cc1ccc(COc2cccc(/C=N/NC(=O)c3nnn(-c4nonc4N)c3C)c2)cc1 | -152*
O=C1NC(c2ccc(Br)cc2)Nc2sc3c(c21)CCC3 (configuration not stated) | -96*
